Sampled rows, rich in hits. Any-hit rate of the full collection: about 9.2%.
SMN2 splice up = enhancers of SMN2 splice variant expression. HEK293 SMN2-luciferase splicing reporter, luminescence, 30-36 h. Potency, µM (series often up to 46.1 µM), for the others: at the highest dose activity change, positive = activation, actives largely listed as activators. actives 2.8% (n = 210,000). AID 1458; further: % of control where 0% means no effect; nearly all actives have a fitted effect of over 55% in size
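qHTS luciferase splicing reporter: luminescence rises when SMN2 exon 7 is included in transfected HEK293 cells. Compound exposure lasted 30-36 h at 37C, with 4.5 mM final sodium butyrate as control, followed by a ONE-Glo read.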
ELG1 genotoxic = inducers of genotoxicity in HEK293T ELG1-luciferase cells; HEK293T ELG1-luciferase reporter, luminescence, 16 h; actives 1.3% (n = 330,000); Potency, µM (highest dose often 46 µM), inactives show at the top dose activity change, positive = activation, actives largely listed as activators; AID 504466; further: % of control where 0% means no effect; nearly all actives have a fitted effect of over 60% in size
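ELG1-luciferase HEK293T cells, 2,000/well; compound pinned in; 16 hr, 37 °C, 5% CO2; ONE-Glo, 30 min RT; luminescence on CCD imager.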
NPC1 promoter act = activators of NPC1 promoter; Huh7 NPC1 promoter luciferase reporter, 24 h; Potency, µM (series often up to 9.22 µM), without a hit: at the top dose activation, hits mostly activators; actives 2.4% (n = 320,000); AID 485313; further: % of control where 0% means no effect; nearly all actives have a fitted effect of over 60% in size
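Quantitative HTS used a cell-based reporter: Huh7 cells stably bearing the NPC1 promoter upstream of luciferase were treated with compounds for 24 h, and promoter activation was read as luminescence.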
Rab9 promoter act = Rab9 promoter activation | actives 2.8% (n = 320,000) | Huh7 Rab9 promoter-luciferase reporter, luminescence, 24 h | Potency, µM (top dose mostly 9.22 µM), for inactives: at the top dose activation, negative = inhibition, actives largely listed as activators; further: % of control where 0% means no effect; nearly all actives have a fitted effect of over 60% in size
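Promoter activation is measured as luciferase luminescence in Huh7 cells stably transfected with a Rab9 promoter–luciferase construct, following 24 h compound exposure at 37 °C and 10 min reagent incubation at ambient temperature.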
ELG1 DNA repair = blocks ELG1-dependent DNA repair in HEK293T cells. HEK293T ELG1-luciferase reporter, luminescence, 16 h; DNA damage induced by 5-fluorouridine. Potency, µM (titrated, usually from 46.1 µM), inactives show at the highest dose activity change, negative = inhibition, most hits filed as inhibitors. actives 2.3% (n = 330,000); further: on the % scale 0 is the no-effect control and ±100 the full control effect; nearly all actives have a fitted effect of over 55% in size
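DMSO vehicle served as the neutral condition. Each well held 2,000 cells given 5-fluorouridine plus compound; after 16 hr at 37 °C/5% CO2, ONE-Glo was added and luciferase measured 30 min later.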
FLuc modulator = firefly luciferase modulation, counter-screen for miR-21 project. P08659. purified FLuc, Km substrates, luminescence inhibition. Potency, µM (titrated, usually from 57.5 µM), inactives show at the top dose activity change, negative = inhibition, usual class: inhibitors. actives 6.9% (n = 360,000). AID 588342;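 further: plate controls were vehicle for no effect and reference inhibitor for full effect; nearly all actives have a fitted effect of over 55% in size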
Target sequence (P08659 whole entry, looked up): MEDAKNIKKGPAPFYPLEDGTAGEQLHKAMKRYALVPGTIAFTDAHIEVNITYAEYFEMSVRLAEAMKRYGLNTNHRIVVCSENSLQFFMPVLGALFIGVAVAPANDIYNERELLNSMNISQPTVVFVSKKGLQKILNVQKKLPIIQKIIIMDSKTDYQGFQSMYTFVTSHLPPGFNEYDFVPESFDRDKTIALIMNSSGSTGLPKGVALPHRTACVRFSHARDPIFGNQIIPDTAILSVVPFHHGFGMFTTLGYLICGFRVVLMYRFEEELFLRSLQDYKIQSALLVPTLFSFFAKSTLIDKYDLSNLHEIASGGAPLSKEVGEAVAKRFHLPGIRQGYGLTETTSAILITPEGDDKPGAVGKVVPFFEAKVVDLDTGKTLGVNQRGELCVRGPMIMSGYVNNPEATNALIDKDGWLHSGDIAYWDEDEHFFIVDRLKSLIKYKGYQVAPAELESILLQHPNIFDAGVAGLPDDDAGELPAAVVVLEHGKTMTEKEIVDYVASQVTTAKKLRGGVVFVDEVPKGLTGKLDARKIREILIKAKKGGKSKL
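Biochemical qHTS of compounds, final roughly 60 µM downward over six points, against 10 nM purified firefly luciferase using Km concentrations of substrates (10 uM D-luciferin, 10 uM ATP) in Tris acetate pH 7.5 buffer; luminescence output.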
Numbers without * were called inactive; ? = inconclusive; / = no result shown; [ ] = remark or other dose. The call rests on the fitted dose curve; in most records, active means well fitted curve in the direction sought with a large enough effect; inconclusive means small, poorly fitted or top-dose-only effect, or another doubt; inactive means no such curve, though single readings can be large; an effect the other way counts as inactive or inconclusive. Potency means the concentration at half of the fitted maximal effect.

SMILES | SMN2 splice up | ELG1 genotoxic | NPC1 promoter act | Rab9 promoter act | ELG1 DNA repair | FLuc modulator
O=[N+]([O-])c1ccc(O)c(/C=N/n2c(CO)nc3ccccc32)c1 | / | -5% | 1% | -5% | 26µM* | -9%
O/N=C1/CC/C(=N\O)c2nn(-c3ccccc3)nc21 | ? | 11% | 18% | 24% | -7% | ?
Clc1ccc(-c2nc(NCCCN3CCOCC3)c3ccccc3n2)cc1 | / | -12% | -2% | 1% | 23µM* | -2%
O=C(Nc1nc2ccccc2[nH]1)C12CC3CC(CC(C3)C1)C2 | 14µM* | ? | 2µM* | 2.8µM* | ? | 3.4µM*
CCOC(=O)N/N=C(\C)c1ccc(Br)cc1 | -11% | ? | 12% | 17% | ? | 17µM*
Cc1ccc(N2C(=O)c3ccc(N)cc3C2=O)cc1C | 14% | ? | 2.5µM* | 4µM* | ? | 11µM*
Cc1cccc(NC(=O)c2cccc(NC3=NC4CS(=O)(=O)CC4S3)c2)c1 (centres undefined) | / | -3% | -4% | 2% | ? | -6%
CN1/C(=C/c2cc[n+](C)c3ccccc23)C=Cc2ccccc21 | -90% | -21% | -43% | -39% | 1.3µM* | 13µM*
CCOC(=O)CN1C(=O)S/C(=C/c2ccc(N3CCCCC3)o2)C1=O | -5% | 1% | 0% | -1% | 14% | ?
N#Cc1ccsc1NC(=O)CN(Cc1ccccc1)Cc1ccccc1 | -25% | 0% | -4% | -4% | -10% | -16%
CCS(=O)(=O)N1Cc2ccccc2CC1C(=O)Nc1cccc(C)c1 (centres undefined) | ? | 15% | ? | 27% | ? | 24µM*
Oc1ccc(-c2csc(Nc3ncccn3)n2)cc1O | ? | ? | 22% | -2% | ? | 8.5µM*
Cc1cc(=O)n2nc(N(C)CC(=O)NCc3ccc(Cl)cc3)sc2n1 | 2% | / | / | / | / | -5%
Cc1cc(NC(=O)CN2C(=O)NC3(CCCCC3)C2=O)ccc1N1CCCC1 | / | 2% | -3% | -2% | 7% | 8%
Cc1ccc(C)c(Cn2nnc3c(=O)[nH]c(C(=O)NCc4ccco4)nc32)c1 | -7% | 3% | 10% | 0% | -7% | -2%
Cc1ccc2nc(-c3cccc(Br)c3)cc(C(=O)NC3=NCCS3)c2c1 | 9% | -9% | -1% | 0% | 21µM* | 5.4µM*
Cc1cc(N)n2ncc(-c3ccc(Cl)cc3)c2n1 | 21% | ? | 2.8µM* | 3.2µM* | ? | 13µM*
Cc1ccc(NC(=S)NC(=O)c2sc3ccccc3c2Cl)c(C(=O)O)c1 | 9% | 0% | 1% | -2% | ? | 27µM*
COc1ccc(C(=O)Nc2cccc(-c3cn4ccsc4n3)c2)c(OC)c1 | / | / | / | / | / | 2.7µM*
CCN1CCc2nc3sc(C(=O)c4ccccc4)c(N)c3cc2C1 | -12% | / | / | / | / | 9.5µM*
Cc1cccc(Nc2nc(-c3ccncc3)cs2)c1 | -4% | 3% | 1% | ? | ? | 17µM*
Cc1ccc(C(=O)NC(=S)Nc2cc(-c3nc4ccccc4s3)ccc2C)cc1 | 8% | ? | -3% | 29% | ? | 9.5µM*
COc1cccc(NC(=O)Nc2ccc(C)c(Cl)c2)c1 | 13µM* | ? | ? | 2.8µM* | ? | 2.7µM*
COC(=O)CNC(=O)C1(CC(C)C)C=CCN1C(C)=O (centres undefined) | 13µM* | / | / | / | / | /
O=C(Nc1ccc(NC(=O)c2ccccc2Br)cc1)c1ccccc1 | / | ? | 23% | 16% | ? | -5%
SMILES | SMN2 splice up | ELG1 genotoxic | NPC1 promoter act | Rab9 promoter act | ELG1 DNA repair | FLuc modulator
CCc1ccccc1NC(=O)Cn1c(=O)n(-c2ccc(C)cc2)c(=O)c2cc(OC)c(OC)cc21 | 13% | / | / | / | / | 8%
Cc1cccc(OCC(=O)Nc2ccc(OCc3cc(=O)n4cc(C)ccc4n3)cc2)c1 | / | / | / | / | / | 7%
CCCC1CCC(C(=O)Nn2c(C)nc3ccccc3c2=O)CC1 (centres undefined) | -21% | -1% | 0% | 2% | ? | 0%
CCOc1ccc(CCNS(=O)(=O)c2cc(Br)cc3c2N(C(C)=O)CC3)cc1OCC | / | / | / | / | / | 3%
Cc1ccc(/C=C/c2ccc3cccc(O)c3n2)s1 | / | 21µM* | 4µM* | 3.2µM* | ? | 2.7µM*
O=C(Nc1ccccc1)Nc1nncs1 | -1% | -1% | -2% | 4% | 2% | ?
O=C1c2cccc(OCC(=O)N3CCCc4ccccc43)c2CCN1Cc1ccc(Br)cc1 | -61% | -14% | -4% | -6% | 18µM* | -2%
COc1ccc(CNC(=O)Cc2c(C)c3c(cc(C)c4c(C)coc43)oc2=O)cc1 | -6% | / | / | / | / | -3%
O=C(/C=C/c1ccccc1)Oc1ccccc1C(=S)N1CCOCC1 | / | -1% | 1% | -1% | 0% | 3%
COc1ccc2c(c1)CCc1c(C(=O)Nc3ccccc3C(F)(F)F)noc1-2 | 20% | / | / | / | / | 0%
O=C(CCl)Nc1ccc(N=Nc2ccccc2)cc1 | -26% | -17% | 21% | 27% | ? | 6µM*
O=[N+]([O-])c1cccc(/C=N/Nc2nc(NCc3ccccc3)nc(N3CCOCC3)n2)c1O | / | -15% | -4% | -6% | 21µM* | 17µM*
c1ccc(Oc2nc(N3CCOCC3)nc(N3CCOCC3)n2)cc1 | 24% | 2% | -5% | 1% | ? | 1%
CCc1ccc(Nc2nnc(SCC(=O)N(C)CC(=O)Nc3ccccc3CC)s2)cc1 | -18% | -2% | 3% | 0% | 18µM* | 6.7µM*
CC(Sc1ccccc1)C(=O)N1CCN(S(=O)(=O)c2ccccc2C(F)(F)F)CC1 (centres undefined) | / | -7% | -2% | -3% | ? | 1%
COc1ccc(-c2csc(N)n2)cc1 | 14µM* | ? | ? | ? | ? | 15µM*
